In PubChem BioAssay AID743287 (Broad Institute, 2014) one finds activation data, which are given here for 21 compounds.

Values joined by “and” are separate entries in the source; they are usually repeats but may differ in a detail not shown here. Identical values can stand only once. Screen size: about 370,000 compounds; about 2,300 (0.62%) were called active. This is one part of a sample in which actives are shown more often than they occur.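 The calls were made as follows: active = lowest replicate activation of at least 40%, so every replicate reaches that level; inactive = the rest.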

This test can be described thus: GLuc luminescence reporter in INS-1E cells, primary screen for activators of glucose-dependent secretion of insulin (AID 743287).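 Also: 0% = median of neutral control wells and 100% = median of IBMX positive control wells.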 Conditions: INS-1E GLuc reporter insulin secretion, 2-3 h, at 16.6 µM, stronger effect = higher value.
Take `O=C(Nc1ccccc1)c1nnsc1S(=O)(=O)c1ccc(Cl)cc1`: the activation is 48.4% (active).
For `O=C(COC(=O)c1ncc(Cl)c(Cl)c1Cl)NC1CCS(=O)(=O)C1` (stereo unspecified), the activation was 53.1% (active).
Then `CN(C)CCCNC(=O)C[C@H]1CC[C@H]2[C@@H](COC[C@H](O)CN2CC2CCCCC2)O1`, with 1.49% (inactive).
As to `COc1ccc(NC(=O)N(C)C[C@@H]2Oc3ccc(NC(=O)Nc4ccccc4)cc3CC(=O)N([C@H](C)CO)C[C@@H]2C)cc1`, the activation is -8.36% (inactive).
Regarding `CCc1cnc(N2[C@H](C#N)[C@H](c3ccccc3-c3ccccc3C)[C@H]2CO)s1`, the activation was -14.3% (inactive).
Turning to `COc1ccc2c3c(n(C)c2c1)[C@H](CO)N(Cc1ccccc1Cl)CC31CN(C(=O)CN(C)C)C1`, the activation is 11.4% (inactive).
Consider `NCCCNC(=S)NCCCN(Cc1ccc(Cl)cc1)c1ccc(Br)cn1`, for which the activation was 57.1% (active).
`COCCCNC(=S)N(Cc1ccccc1)Cc1ccc(F)cc1`: the activation was -5.03% (inactive).
Then `O=C(Nc1ccc(C(F)(F)F)cc1)N1[C@@H]2CNC[C@H]1C2c1ccc(-c2ccncc2)cc1` (stereo partly specified), with 3.37% (inactive) and 12.2% (inactive); and `Cc1nc(-c2ccc([N+](=O)[O-])cc2)c(-c2ccccc2)o1`, with 97.9% (active).
On to `CC(C)CC#Cc1ccc([C@@H]2[C@@H](CO)N3C(=O)CN(C(=O)c4cnccn4)C[C@@H]23)cc1`, for which the activation is 25.5% (inactive).
To `CCn1c(CNC(=O)c2ccco2)nnc1SCC(=O)Nc1cccc(F)c1` belongs -2.18% (inactive).
Regarding `C=CCOc1ccc(/C=N/NC(=O)C(C)Sc2ccccn2)cc1OCC` (stereo unspecified), the activation is 26.6% (inactive).
To `COc1cccc(S(=O)(=O)N2[C@@H]3CNC[C@H]2C3c2ccc(-c3cccc(C(=O)N(C)C)c3)cc2)c1` (stereo partly specified) belongs 11.3% (inactive) and 0.645% (inactive).
Then `C[C@@H]1CN([C@H](C)CO)S(=O)(=O)c2ccc(C3=CCCC3)cc2O[C@H]1CN(C)C(=O)CC1CC1`, with -5.57% (inactive); and `C[C@@H]1CN([C@@H](C)CO)C(=O)CCCn2cc(nn2)CO[C@@H]1CN(C)C(=O)C1CCCCC1`, with 5.75% (inactive).
Then `S=c1[nH]nc(-c2ccccc2)n1/N=C/c1c[nH]c2ccccc12`, with 41.8% (active).
`COC(=O)C1=C(C)N(Cc2ccccc2)C(=NCCCOC(C)C)N[C@H]1c1ccccc1`: the activation is -19.7% (inactive).
Consider `COc1ccc(S(=O)(=O)N(C)C[C@H]2Oc3c(NS(=O)(=O)c4cccs4)cccc3C(=O)N([C@H](C)CO)C[C@@H]2C)cc1`, for which the activation was -10.4% (inactive).
`C[C@H](CO)N1C[C@H](C)[C@H](CN(C)S(C)(=O)=O)Oc2ncc(C#CCN(C)C)cc2C1=O`: the activation is 18.2% (inactive).
To `CC(=O)Nc1ccc(NC(=O)C2CCCN2S(=O)(=O)c2cccc(C(F)(F)F)c2)cc1` (stereo unspecified) belongs -4.8% (inactive).
